High-throughput results from PubChem.
Giardia FBPA inh: blocks Giardia fructose-bisphosphate aldolase activity | purified Giardia FBPA | Potency, µM (top dose mostly 59.6 µM), for the others: at the top dose activity, negative = inhibition, hits mostly inhibitors | actives 0.71% (n = 290,000) | AID 2451; further: potency means the concentration at half of the fitted maximal effect; on the % scale 0 is the no-effect control and ±100 the full control effect; nearly all actives have a fitted effect of over 55% in size
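Giardia FBPA (40 nM reagent) was preincubated 10 min at RT with compound (up to 57.5 uM final), then substrate plus GAPDH/TPI/NAD/arsenate coupling system with diaphorase/resazurin was added; resorufin fluorescence (525/598 nm) was read after 20 min.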
Cycloheximide cs: counter-screen hit for Shiga toxin inhibitors, cycloheximide; cell reporter, cycloheximide protein synthesis inhibition counterscreen; max response, %; actives 12% (n = 300,000); AID 2314; in the data active means max response mostly above about 13%, no sharp cut-off; inactive means mostly below about 14%; further: read at 38.3 µM for the half of the compounds with a filed dose; 0% is about no effect
LmPK inhibitor: inhibitors of Leishmania mexicana pyruvate kinase. purified LmPK, Kinase-Glo ATP luminescence, 1 h. Potency, µM (highest dose often 57.5 µM), for the others: at the highest dose activity change, negative = inhibition, most hits filed as inhibitors. actives 0.37% (n = 290,000). AID 1721; further: potency means the concentration at half of the fitted maximal effect; on the % scale 0 is the no-effect control and ±100 the full control effect
Target sequence (Q27686 whole entry, looked up): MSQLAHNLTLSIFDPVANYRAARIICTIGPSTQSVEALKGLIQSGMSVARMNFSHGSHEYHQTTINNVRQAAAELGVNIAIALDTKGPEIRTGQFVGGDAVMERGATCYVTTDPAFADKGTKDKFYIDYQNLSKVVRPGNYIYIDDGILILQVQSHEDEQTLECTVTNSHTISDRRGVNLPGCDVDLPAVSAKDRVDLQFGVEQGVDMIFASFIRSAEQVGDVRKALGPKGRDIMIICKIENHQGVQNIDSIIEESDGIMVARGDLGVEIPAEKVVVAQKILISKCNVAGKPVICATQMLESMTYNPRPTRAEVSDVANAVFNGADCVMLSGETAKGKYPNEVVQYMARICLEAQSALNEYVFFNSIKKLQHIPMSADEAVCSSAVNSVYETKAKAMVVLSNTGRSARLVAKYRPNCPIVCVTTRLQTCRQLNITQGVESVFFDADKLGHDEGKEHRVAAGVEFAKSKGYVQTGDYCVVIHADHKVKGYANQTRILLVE
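ATP generated from ADP (0.1 mM) and PEP (0.5 mM) by 0.1 nM LmPK over 1 h at room temperature (pH 7.2 imidazole buffer) was detected by coupled luciferase luminescence. Values were normalized to uninhibited and no-enzyme wells.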
Shiga inhibitor: blocks Shiga toxin action in Vero cells; Vero cells, Shiga toxin protein synthesis inhibition reporter; inhibition, % at 38.7 µM; actives 9.2% (n = 290,000); in the data active means inhibition mostly above about 28%, no sharp cut-off; inactive means mostly below about 43%; further: 0% is about no effect
RE007 growth inh: less growth of the S. pombe RE007 Vpr strain; Potency, µM (highest dose often 92.2 µM), for inactives: at the highest dose activity change, negative = less growth, actives largely listed as inhibitors; AID 651644; actives 0.21% (n = 360,000); S. pombe RE007 Vpr strain, BacTiter-Glo ATP luminescence, 24 h; active means well fitted falling curve with a large enough effect; inconclusive means small, poorly fitted or top-dose-only effect; inactive means no such curve, though single readings can be large or run the other way; further: potency means the concentration at half of the fitted maximal effect; on the % scale 0 is the no-effect control and ±100 the full control effect; nearly all actives have a fitted effect of over 50% in size
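Fission yeast RE007 carrying one integrated HIV-1 vpr copy, seeded at OD 0.01 in PMG+AL medium with 23 nL pinned compound. Grown 24 h at 30 degrees; viability read by BacTiter-Glo luminescence after 5 min.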
Tb PYK inh: inhibitors of Trypanosoma brucei pyruvate kinase | TbPYK enzyme, Kinase-Glo Plus ATP luminescence, 45 min | Potency, µM (highest dose often 76.8 µM), inactives show at the highest dose activity, negative = inhibition, hits mostly inhibitors | actives 0.12% (n = 410,000) | AID 624173; further: potency means the concentration at half of the fitted maximal effect; on the % scale 0 is the no-effect control and ±100 the full control effect; nearly all actives have a fitted effect of over 50% in size
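Luminescence from Kinase-Glo Plus, added after a 45-minute room-temperature reaction, served as the end-point read-out. The enzyme and substrate were preincubated with compound before ADP (130 uM final) initiated turnover. Concentration-effect curves came from normalized qHTS data.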
Starred values were filed as active, the others as inactive; ? = inconclusive; . = no result given; + = active, no number; [ ] = remark or other dose. The full list was thinned out, with hits kept by preference. Unless noted, the call rests on the fitted dose curve; in most records, active means well fitted curve in the direction sought with a large enough effect; inconclusive means small, poorly fitted or top-dose-only effect, or another doubt; inactive means no such curve, though single readings can be large; an effect the other way counts as inactive or inconclusive.

SMILES	Giardia FBPA inh	Cycloheximide cs	LmPK inhibitor	Shiga inhibitor	RE007 growth inh	Tb PYK inh
CCCC(=O)Nc1nnc(SCc2cc(=O)n3cccc(C)c3n2)s1	.	.	.	.	.	8%
COc1cc2c(N3CCN(C(=O)Nc4ccc(OC(C)C)cc4)CC3)ncnc2cc1OCCCN1CCCCC1	.	.	.	.	.	-1%
Cc1cccc(-c2cc(C(=O)Nc3ccncc3)c3ccccc3n2)c1	9%	8.4*	0%	-2	-11%	6%
CC1CCN(c2nc3ccccc3nc2C(F)(F)F)CC1	.	.	.	.	.	-1%
CN(C)c1ccc(/C=N/N=C2/NC(=O)/C(=C/c3ccc([N+](=O)[O-])cc3)S2)cc1	1%	28*	1%	54*	-13%	-5%
COc1ccc(-c2csc(Nc3cc(C)ccn3)n2)cc1OC	10%	51*	-6%	63*	-7%	-7%
O=C(c1ccc(F)cc1)c1ccc(-c2ccc(F)cc2)nc1	-1%	14*	3%	48	14%	6%
Cc1ccc(C(=O)CSc2nnc(-c3ccco3)n2Cc2ccccc2)cc1	-8%	22*	3%	90	-22%	?
COc1cc(C2NC(=O)c3c(sc4c3CCN(C)C4)N2)ccc1OC(=O)c1ccccc1 (stereo unspecified)	.	.	.	.	.	-1%
C/C(Cl)=C/Cc1c(C)[nH]c2ccc(C)cc2c1=O	0%	27*	-7%	41	20%	-8%
COc1ccc(/C(N)=N/OC(=O)c2cccc([N+](=O)[O-])c2)cc1OC	4%	1	4%	-19	-17%	-8%
c1ccc(C2CCC3(CC2)Oc2ccccc2C2CC(c4cccnc4)=NN23)cc1 (stereo unspecified)	-10%	27*	2%	40*	.	.
Clc1ccc(-c2cc(CSc3ccccc3)on2)cc1	-1%	51*	3%	132*	-15%	-1%
C[C@]12O[C@H]1[C@@H](O)C(Br)=C(CO)[C@H]2O	-25%	.	.	.	.	.
O=C(Nc1ccccc1)C1=C[C@@H](c2ccccc2)C[C@@H](OCc2ccc(CO)cc2)O1	-1%	57*	1%	81*	-7%	2%
Cc1cccnc1NC(=O)NC(=O)c1ccc(C(C)(C)C)s1	3%	38*	-1%	63*	-16%	1%
CCOc1cc(C(=O)Nc2ccc(S(=O)(=O)NC3=NCCCCC3)cc2)cc(Br)c1OC	.	.	.	.	4%	6%
N/C(=N\OC(=O)c1ccc(Cl)cc1Cl)c1ccc(Cl)cc1	1%	50*	-13%	114*	?	3%
N/C(=N\OC(=O)COc1ccc2ccccc2c1Br)c1cccnc1	0%	16*	0%	103*	.	.
Cc1nn(C)c(C)c1CN(C(=O)C1CCC(=O)N(C2CCCCCC2)C1)C(C)C (stereo unspecified)	.	31*	7%	43	9%	-1%
COCc1cc(O)c(O)c(O)c1-c1c(COC)cc(O)c(O)c1O	4µM*	0	.	-5	.	.
COc1ccccc1CN1CCCC2(CCN(C(=O)c3cccn3C)CC2)C1	3%	.	.	.	.	2%
O=C(CN1C(=O)C2C3C=CC(C3)C2C1=O)Nc1ccc2c(c1)OCCO2 (stereo unspecified)	1%	17	4%	60*	11%	-2%
CCOc1cccc(OCCCOc2ccccc2)c1	1%	15*	-1%	13	-6%	-5%
O=C(N/N=C/c1ccc([N+](=O)[O-])o1)c1ccc(NS(=O)(=O)c2cccs2)cc1	-7%	-1	5%	-9	6%	-6%
SMILES	Giardia FBPA inh	Cycloheximide cs	LmPK inhibitor	Shiga inhibitor	RE007 growth inh	Tb PYK inh
CN1/C(=C\C(=O)c2ccco2)C(C)(C)c2ccccc21	-23%	-2	-1%	13	?	1%
O=c1c(=O)n(-c2ccccc2)ccn1Cc1c(F)cccc1Cl	.	.	.	.	.	5%
CCOC(=O)c1cccc(NC(=O)c2ccc3c(Cl)c4c(nc3c2)CCC4)c1	.	.	.	.	.	7%
Cc1cc(-c2nnc(CCC(=O)N(C)Cc3ccsc3)o2)no1	15%	21*	2%	34	27%	1%
COc1ccc(-c2cc(-c3cc(C)ccc3O)[nH]n2)cc1	-9%	49*	-2%	80*	?	-5%
Nc1c(C(=O)N/N=C/c2ccccc2)cnn1-c1ccccc1	0%	45*	-6%	96*	6%	2%
CCOc1cccc(C(=O)NCc2ccccc2)c1	9%	7	-2%	13	1%	9%
COc1ccccc1-c1cc2nc(C)c(CCC(=O)NCCc3ccc(SC)cc3)c(C)n2n1	.	.	.	.	.	-3%
CCCCNC(=S)NNC(=O)c1ccc2c(c1)OCO2	-1%	2	-8%	-9	22%	-4%
C(#Cc1ccccc1)CN1CCN(c2ccccn2)CC1	?	25*	-3%	28	-14%	-1%
NC(=O)CF	5%	-5	.	3	.	.
c1ccc2c(c1)ccc1nnc(SCc3ccc4c(c3)OCCO4)n12	-4%	42*	5%	42*	0%	-5%
O=C(c1cccc(Br)c1)c1coc2ccc(O)cc12	.	.	.	.	-6%	0%
S=c1nc(COc2ccccc2)[nH]c2ccccc12	16%	58*	-4%	116*	.	-19%
CN1CCN(c2ncc3c(n2)CCN(Cc2cc(Br)cs2)C3)CC1	.	.	.	.	.	3%
COc1cccc(CNC(=O)Cc2csc3ccccc23)c1OC	.	.	.	.	.	-2%
Cc1ccnc2nc(C(=O)Nc3ccc(N4CCOCC4)cc3)nn12	-13%	28*	?	74*	9%	?
COc1ccc(NC(=O)COc2ccc(S(=O)(=O)NC3CCCCC3)cc2)c(OC)c1	.	.	.	.	.	-6%
O=C(/C=C/c1ccc(Cl)cc1Cl)Nc1ccncc1	1%	50*	-1%	96*	0%	4%
O=C(Nc1cccc(F)c1)N1CCC2(CCNCC2)CC1	6%	.	.	.	.	-7%
Nc1c(C(=O)c2ccc(Cl)cc2)oc2ccccc12	-2%	32*	6%	65*	3%	-15%
